Screening data: PubChem, several laboratories
NadD inh: inhibitors of Staphylococcus aureus NadD. inhibition, % at 20 µM. purified NadD enzyme, colorimetric absorbance read-out. hit rate 0.78% among 360,000; in the data active means inhibition above about 26%
esBAF inh: blocks esBAF chromatin remodeling in mouse ES cells; Bmi1-luciferase knock-in reporter, 24 h; 100% = twice the neutral-well signal; hit rate 2% among 350,000; reporter increase, % at 12.5 µM; AID 602393; in the data active means activation above about 40%;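 further: 0% = median of the plate's neutral control wells and 100% = double that signal; a rise in the Bmi1 reporter signal indicates esBAF inhibition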
Vif imaging: blocks HIV Vif function; inhibition, % at 7.49 µM; HEK293T cells, Vif self-association by quenched fluorescence, imaging, 24 h; hit rate 0.35% among 340,000; in the data active means inhibition above about 50%, passing the limit was not always enough
SMARCA2 activ: SMARCA2 function activation, primary screen. AID 652017. activation, % at 9.1 µM. MG213 cells, MMTV-luciferase reporter, dexamethasone, overnight. hit rate 1% among 370,000; in the data active means activation above about 7.8%;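 further: 0% = vehicle wells and 100% = reference activator wells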
NR3A LBD binder: modulators (binders) of human NR3A ligand-binding domain. NR3A LBD differential scanning fluorimetry, Tm shift; 0% = protein alone, 100% = glycine-bound protein. Tm shift relative to glycine control, % at 25 µM. hit rate 2.5% among 340,000. AID 1259313;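 active means melting temperature shift of at least 10% of the positive control shift, at one fixed dose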
SKN-1 block: C. elegans SKN-1 inhibition | hit rate 0.49% among 360,000 | inhibition, % at 21.8 µM | C. elegans VP596 Pgst-4::GFP/RFP ratio, acrylamide-induced, 24 h | AID 624304;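 active means interference check ratio from 0.5 to 1.5 plus GFP to RFP signal ratio inhibition reaching or exceeding a fixed threshold, cut at about 30% in these data, passing the limit was not always enough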
NadD conf: confirmation of Staphylococcus aureus NadD inhibitors | shares compounds with NadD inh | purified S. aureus NadD, colorimetric enzyme assay | inhibition, % at 20 µM | hit rate 13% among 2,000; in the data active means inhibition mostly above about 42%, no sharp cut-off; inactive means mostly below about 42%
* hit, by the source's call; . = no result given. The list is not random: actives were taken first. Their share in the collection is about 5.2%.

SMILES	NadD inh	esBAF inh	Vif imaging	SMARCA2 activ	NR3A LBD binder	SKN-1 block	NadD conf
CN1CCN(C(=O)C[C@H]2CC[C@@H]3[C@H](COC[C@@H](O)CN3Cc3cccc(F)c3)O2)CC1	.	1.9	.	.	.	.	.
O=C(CNc1ccc2c(c1)OCO2)N/N=C\c1cn(Cc2ccccc2)c2ccccc12	36.7*	4.5	-5.1	-3.5	-0.4	14.8	18.6
CC1Nc2ncnc(N3CCc4ccccc4C3)c2N(Cc2ccc(Cl)cc2)C1=O (centres undefined)	43.1*	14.4	-1.7	.	1.8	10.5	11.0
COc1ccc(-c2cc(C(=O)NNC(=S)NC(=O)c3c(-c4ccccc4)noc3C)[nH]n2)cc1	42.5*	.	-1.6	-3.4	-3.2	-2.7	52.5*
Cc1cc(-c2csc(NC(=O)c3ccc(=O)[nH]c3)n2)c(C)n1Cc1ccccc1	48.1*	.	12.1	-3.4	-2.3	-0.1	39.7
O=C(C1CCCC1)N1[C@@H](CO)[C@@H]2c3ccccc3N(S(=O)(=O)c3ccc(F)cc3)C[C@@H]21	.	0.6	.	.	.	.	.
O=C1NC[C@H](Cc2ccc(O)cc2)N(C[C@@H]2CCCN2C[C@H](Cc2ccccc2)N2C[C@H](Cc3ccccc3)N(CC3CCCCCC3)C(=O)C2=O)C1=O	52.2*	.	.	-2.9	.	-0.8	43.0
COc1ccc(/C=N\NS(=O)(=O)c2ccc(Br)cc2)cc1COc1ccccc1[N+](=O)[O-]	45.6*	-3.1	-6.3	-2.7	25.0*	9.8	26.8
COCC#Cc1ccc2c(c1)O[C@@H](CN(C)Cc1ccc3c(c1)OCO3)[C@H](C)CN([C@H](C)CO)S2(=O)=O	.	14.6	.	.	.	.	.
C[C@@H]1CN([C@H](C)CO)C(=O)c2cc(NC(=O)CCCN(C)C)ccc2O[C@@H]1CN(C)C	.	2.7	.	.	.	.	.
COc1ccc(NC(=O)c2cc(-c3cc(Cl)ccc3OC)n[nH]2)c(C)c1	0.6	-4.8	14.3	-0.8	.	28.9	.
O=C(CSc1nc2scc(-c3ccco3)c2c(=O)n1-c1ccccc1)NCC1CCCO1 (centres undefined)	30.1*	.	10.6	2.6	3.8	1.0	37.3
O=c1[nH]c(C2CCN(S(=O)(=O)/C=C/c3ccccc3)CC2)nc2c1nnn2Cc1ccc(F)cc1	35.1*	4.5	-9.3	-0.2	4.1	0.2	35.4
NC(=O)[C@H]1CC2(CC(c3cccc(NC(=O)COc4ccc(Cl)cc4)c3)=NO2)CN1C(=O)CC(c1ccccc1)c1ccccc1 (some centres undefined)	37.4*	-1.3	0.7	-0.9	-16.1	-2.7	50.1*
COc1ccc(C(=O)Nc2ccccc2NC(=O)c2ccc(OC)cc2)cc1	-7.0	0.9	-17.9	-3.0	-0.7	5.1	.
Cc1cc(C(=O)N2C(C)CCCC2C)no1 (centres undefined)	5.6	-3.5	-6.4	-2.4	1.4	2.0	.
CCCN1C(=O)c2ccc(C(=O)Nc3cc(C)ccc3O)cc2C1=O	-6.7	30.4	1.2	1.7	-0.9	5.8	.
Cc1nn(-c2ccccc2)c(C)c1-c1cc(C(=O)N/N=C/c2cccnc2)[nH]n1	.	.	.	-2.0	.	.	.
C=CCNC(=S)NNC(=O)COc1ccc(Br)cc1	-11.4	.	-11.9	-1.9	-1.3	-9.0	.
Nc1c(C(=O)Nc2ccccc2)sc2nc(-c3ccco3)ccc12	34.7*	.	-3.6	0.0	-11.0	25.3	26.3
CCN(CC)CCOC(=O)c1ccc(N/C=C(/C#N)c2nc(-c3ccc4c(c3)OCO4)cs2)cc1	24.4	.	9.5	0.4	0.5	10.8	.
COc1ccc(NC(=O)N(C)C[C@H]2Oc3c(NS(=O)(=O)c4ccc(F)cc4)cccc3C(=O)N([C@@H](C)CO)C[C@H]2C)cc1	.	2.7	.	.	.	.	.
Cc1nc(CNS(=O)(=O)c2ccc3ccccc3c2)cs1	-2.9	2.6	2.9	-3.1	-0.4	-6.0	.
N#Cc1ccc(C23OCCN2CCn2nc4ccccc4c23)cc1 (centres undefined)	3.7	2.6	9.4	-1.0	0.2	-23.6	.
O=C1CCCC2=C1C(c1ccco1)Nc1ccc(C(=O)c3ccccc3)cc1N2 (centres undefined)	35.3*	3.4	-8.2	1.8	-1.7	-13.1	2.0
SMILES	NadD inh	esBAF inh	Vif imaging	SMARCA2 activ	NR3A LBD binder	SKN-1 block	NadD conf
C[C@@H]1CCCCO[C@H](CN(C)CC2CCCCC2)[C@H](C)CN([C@H](C)CO)C(=O)c2cc(NC(=O)Cc3ccccc3)ccc2O1	.	-1.0	.	.	.	.	.
Nc1c(C(=O)NCc2ccco2)c2nc3ccccc3nc2n1CCc1ccc(F)cc1	38.5*	-6.0	-5.1	-0.8	4.8	-9.6	4.4
CN1CCN(C(=O)C[C@@H]2CC[C@@H]3[C@@H](COc4ccc(NC(=O)C5CCCCC5)cc4C(=O)N3C)O2)CC1	.	-5.7	.	.	.	.	.
COc1ccc(-c2c/c(=N\c3nc(-c4ccccc4)c(C)s3)c3ccccc3o2)cc1O	38.6*	-1.2	-84.1	-1.3	14.9*	20.0	17.7
Nc1c(C(=O)Nc2nc3ccccc3s2)sc2nc(-c3cccs3)ccc12	33.6*	-13.0	154.1*	.	27.9*	-21.8	23.3
CCOC(=O)C1=C(CSc2nc(CC)c(C)cc2C#N)OC(N)=C(C#N)C1c1ccccc1 (centres undefined)	8.0	4.8	31.2	2.4	-4.2	7.6	.
C[C@@H]1CN([C@@H](C)CO)C(=O)c2cccc(NC(=O)C3CC3)c2O[C@@H]1CN(C)S(=O)(=O)c1ccc(Cl)cc1	.	0.8	.	.	.	.	.
Cc1cccc(NC(=O)c2nc[nH]c2C(=O)Nc2ccccc2[N+](=O)[O-])c1	31.2*	.	.	2.2	-0.3	6.1	3.4
C[C@@H]1CN([C@H](C)CO)C(=O)c2cccc(NC(=O)c3ccc(-c4nccs4)cc3)c2O[C@H]1CN(C)C(=O)Nc1ccccc1	.	4.6	.	.	.	.	.
CC(C)C[C@@H](CN)NC(=O)c1nc[nH]c1C(=O)N[C@@H](C)C(=O)CNC[C@H](CC(C)C)NC(=O)c1nc[nH]c1C(=O)N[C@@H](Cc1ccccc1)C(=O)O	31.9*	-0.8	-2.4	4.4	0.2	-3.9	45.7
N=C1SC(c2ccccc2)C(=O)N1c1ncc(Cc2ccccc2Cl)s1 (centres undefined)	49.6*	.	10.1	-0.3	-3.4	6.3	50.1*
O=C1OC(c2ccc3ccccc3c2O)(c2ccc3ccccc3c2O)c2ccccc21	41.1*	21.1	10.9	-1.8	-11.6	1.8	81.8*
COc1ccc2c(c1)O/C(=C\c1ccco1)C2=O	-3.2	30.1	-5.6	4.3	1.1	12.6	.
Cc1ccc2nc(C)cc(C(=O)NC3CCCCCC3)c2c1	2.6	-6.4	6.4	0.9	-2.2	-13.4	.
COc1ccc(/C=N/Nc2ccccn2)cc1O	-8.7	13.9	-3.1	4.8	-0.9	3.7	.
CCc1nnc(NS(=O)(=O)c2ccc(N=Cc3c(C)[nH]n(-c4ccc(Cl)cc4)c3=O)cc2)s1	30.5*	.	-4.9	-1.2	12.6*	-4.9	47.2*
Cc1cc(NC(=O)Nc2cccc(Cl)c2)no1	-8.3	15.2	.	-3.2	.	9.0	.
